Test results taken from PubChem BioAssay AID1159580 (chemical genetic matrix, 2015).
In all, about 5,500 compounds went through this assay and about 2,000 (36%) were called active. Not shown: some 18% with an inconclusive outcome. No stated cut-off is given here; in the data, active means normalized growth mostly below about 0.91 (no sharp cut-off); inconclusive means no clear call, values can overlap the other calls; inactive means mostly above about 0.92. The list shows a part of the results.

Experiment: chemical genetic growth profiling, strain panel (AID 1159580);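 further: tested at 20 µM; growth read once vehicle control cultures reached saturation at 30 °C; 1 = growth at the plate median or of vehicle wells; lower values mean less growth of the strain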
Details: growth OD

Measured: normalized growth

CC(=O)Oc1cc(OC(C)=O)c2c(c1)O[C@H](c1ccc(OC(C)=O)c(OC(C)=O)c1)[C@@H](OC(C)=O)C2
inactive: S. cerevisiae deletion strains, locus YJR066W, strain TOR1, hits give low values 0.934 | S. cerevisiae deletion strains, locus YJR075W, strain HOC1, hits give low values 1.01 | S. cerevisiae deletion strains, locus YKL009W, strain mrt4, hits give low values 1.04 | S. cerevisiae deletion strains, locus YKL068W, hits give low values 0.987 | S. cerevisiae deletion strains, locus YKL085W, strain MDH1 (second series), hits give low values 0.983 | S. cerevisiae deletion strains, locus YKL085W, strain MDH1, hits give low values 0.983 | S. cerevisiae deletion strains, locus YKL160W, strain elf1, hits give low values 1 | S. cerevisiae deletion strains, locus YKL190W, strain CNB1, hits give low values 0.997 | S. cerevisiae deletion strains, locus YKR001C, strain vps1, hits give low values 0.97 | S. cerevisiae deletion strains, locus YKR026C, strain gcn3, hits give low values 0.972 | S. cerevisiae deletion strains, locus YKR091W, strain srl3, hits give low values 1 | S. cerevisiae deletion strains, locus YLL001W, strain dnm1, hits give low values 0.992 | S. cerevisiae deletion strains, locus YLL026W, hits give low values 0.995 | S. cerevisiae deletion strains, locus YLL041C, strain sdh2, hits give low values 0.997 | S. cerevisiae deletion strains, locus YLR027C, strain aat2, hits give low values 1.02 | S. cerevisiae deletion strains, locus YLR039C, strain RIC1, hits give low values 1.04 | S. cerevisiae deletion strains, locus YLR058C, strain SHM2, hits give low values 1 | S. cerevisiae deletion strains, locus YLR102C, strain apc9, hits give low values 0.986 | S. cerevisiae deletion strains, locus YLR113W, strain HOG1, hits give low values 0.966 | S. cerevisiae deletion strains, locus YLR221C, strain rsa3, hits give low values 1.01 | S. cerevisiae deletion strains, locus YLR258W, strain gsy2, hits give low values 1 | S. cerevisiae deletion strains, locus YLR262C, strain YPT6 (second series), hits give low values 0.998 | S. cerevisiae deletion strains, locus YLR262C, strain YPT6, hits give low values 1.09 | S. cerevisiae deletion strains, locus YLR268W, strain sec22, hits give low values 0.958 | S. cerevisiae deletion strains, locus YLR320W, strain mms22, hits give low values 0.977 | S. cerevisiae deletion strains, locus YLR330W, strain CHS5, hits give low values 0.995 | S. cerevisiae deletion strains, locus YLR342W, strain FKS1 (second series), hits give low values 0.979 | S. cerevisiae deletion strains, locus YLR342W, strain FKS1, hits give low values 0.994 | S. cerevisiae deletion strains, locus YLR357W, strain rsc2, hits give low values 0.992 | S. cerevisiae deletion strains, locus YLR370C, strain arc18, hits give low values 1.01 | S. cerevisiae deletion strains, locus YLR371W, strain rom2, hits give low values 0.959 | S. cerevisiae deletion strains, locus YLR384C, strain iki3, hits give low values 1 | S. cerevisiae deletion strains, locus YLR418C, strain cdc73, hits give low values 1.03 | S. cerevisiae deletion strains, locus YML016C, strain PPZ1, hits give low values 0.978 | S. cerevisiae deletion strains, locus YML032C, strain rad52, hits give low values 1.01 | S. cerevisiae deletion strains, locus YML120C, strain ndi1, hits give low values 1.01 | S. cerevisiae deletion strains, locus YML124C, strain tub3, hits give low values 0.981 | S. cerevisiae deletion strains, locus YMR058W, strain fet3, hits give low values 1 | S. cerevisiae deletion strains, locus YMR078C, strain ctf18, hits give low values 0.964 | S. cerevisiae deletion strains, locus YMR125W, strain sto1, hits give low values 0.996 | S. cerevisiae deletion strains, locus YMR129W, hits give low values 1 | S. cerevisiae deletion strains, locus YMR205C, strain PFK2, hits give low values 0.972 | S. cerevisiae deletion strains, locus YMR223W, strain ubp8, hits give low values 1 | S. cerevisiae deletion strains, locus YMR231W, strain pep5, hits give low values 1 | S. cerevisiae deletion strains, locus YMR307W, strain GAS1, hits give low values 1.1 | S. cerevisiae deletion strains, locus YNL067W, strain RPL9B, hits give low values 1 | S. cerevisiae deletion strains, locus YNL071W, strain lat1, hits give low values 1.01 | S. cerevisiae deletion strains, locus YNL153C, strain GIM3, hits give low values 1 | S. cerevisiae deletion strains, locus YNL183C, strain NPR1, hits give low values 0.904 | S. cerevisiae deletion strains, locus YNL209W, strain ssb2, hits give low values 1 | S. cerevisiae deletion strains, locus YNL233W, strain BNI4, hits give low values 0.983 | S. cerevisiae deletion strains, locus YNL248C, strain rpa49, hits give low values 1.01 | S. cerevisiae deletion strains, locus YNL250W, strain rad50, hits give low values 0.977 | S. cerevisiae deletion strains, locus YNL271C, strain bni1, hits give low values 0.975 | S. cerevisiae deletion strains, locus YNL298W, strain CLA4, hits give low values 0.979 | S. cerevisiae deletion strains, locus YNL307C, strain MCK1, hits give low values 0.98 | S. cerevisiae deletion strains, locus YNL322C, strain KRE1 (second series), hits give low values 0.997 | S. cerevisiae deletion strains, locus YNL322C, strain KRE1, hits give low values 0.998 | S. cerevisiae deletion strains, locus YNR049C, strain mso1, hits give low values 0.995 | S. cerevisiae deletion strains, locus YNR052C, strain pop2, hits give low values 0.981 | S. cerevisiae deletion strains, locus YOL012C, strain htz1 0.674 | S. cerevisiae deletion strains, locus YOL147C, strain pex11, hits give low values 1 | S. cerevisiae deletion strains, locus YOR001W, strain rrp6, hits give low values 0.997 | S. cerevisiae deletion strains, locus YOR061W, strain CKA2, hits give low values 0.977 | S. cerevisiae deletion strains, locus YOR069W, strain VPS5, hits give low values 0.989 | S. cerevisiae deletion strains, locus YOR070C, strain gyp1, hits give low values 1 | S. cerevisiae deletion strains, locus YOR080W, strain dia2, hits give low values 0.998 | S. cerevisiae deletion strains, locus YOR083W, strain WHI5, hits give low values 1.01 | S. cerevisiae deletion strains, locus YOR106W, strain vam3, hits give low values 1 | S. cerevisiae deletion strains, locus YOR136W, strain idh2, hits give low values 0.965 | S. cerevisiae deletion strains, locus YOR144C, strain elg1, hits give low values 0.982 | S. cerevisiae deletion strains, locus YOR184W, strain ser1, hits give low values 0.986 | S. cerevisiae deletion strains, locus YOR231W, strain MKK1, hits give low values 0.974 | S. cerevisiae deletion strains, locus YOR265W, strain rbl2, hits give low values 1 | S. cerevisiae deletion strains, locus YOR270C, strain vph1, hits give low values 0.988 | S. cerevisiae deletion strains, locus YOR290C, strain snf2, hits give low values 0.961 | S. cerevisiae deletion strains, locus YOR316C, strain cot1, hits give low values 0.986 | S. cerevisiae deletion strains, locus YPL051W, strain arl3, hits give low values 1.01 | S. cerevisiae deletion strains, locus YPL055C, strain LGE1, hits give low values 0.999 | S. cerevisiae deletion strains, locus YPL078C, strain atp4, hits give low values 1.02 | S. cerevisiae deletion strains, locus YPL106C, strain sse1, hits give low values 0.996 | S. cerevisiae deletion strains, locus YPL240C, strain hsp82, hits give low values 0.992 | S. cerevisiae deletion strains, locus YPL241C, strain CIN2, hits give low values 0.999 | S. cerevisiae deletion strains, locus YPL256C, strain CLN2, hits give low values 0.974 | S. cerevisiae deletion strains, locus YPR119W, strain clb2, hits give low values 0.979 | S. cerevisiae deletion strains, locus YPR141C, strain kar3, hits give low values 0.981 | S. cerevisiae deletion strains, locus YPR163C, strain tif3, hits give low values 0.994 | S. cerevisiae deletion strains, locus YPR167C, strain met16, hits give low values 0.978 | S. cerevisiae deletion strains, strain wtn01, hits give low values 0.951 | S. cerevisiae strains, strain wild type, hits give low values 0.993
